# Measured values reported in ChEMBL document CHEMBL2218924, “A broad activity screen in support of a chemogenomic map for kinase signalling research and drug discovery” (Biochem J, 2013).
# Biological target: Serine/threonine-protein kinase PAK 6 (Homo sapiens) (UniProt Q9NQU5)
# Conditions: at 1 µM
# Chain of Serine/threonine-protein kinase PAK 6 (Homo sapiens) (Q9NQU5 whole entry, looked up): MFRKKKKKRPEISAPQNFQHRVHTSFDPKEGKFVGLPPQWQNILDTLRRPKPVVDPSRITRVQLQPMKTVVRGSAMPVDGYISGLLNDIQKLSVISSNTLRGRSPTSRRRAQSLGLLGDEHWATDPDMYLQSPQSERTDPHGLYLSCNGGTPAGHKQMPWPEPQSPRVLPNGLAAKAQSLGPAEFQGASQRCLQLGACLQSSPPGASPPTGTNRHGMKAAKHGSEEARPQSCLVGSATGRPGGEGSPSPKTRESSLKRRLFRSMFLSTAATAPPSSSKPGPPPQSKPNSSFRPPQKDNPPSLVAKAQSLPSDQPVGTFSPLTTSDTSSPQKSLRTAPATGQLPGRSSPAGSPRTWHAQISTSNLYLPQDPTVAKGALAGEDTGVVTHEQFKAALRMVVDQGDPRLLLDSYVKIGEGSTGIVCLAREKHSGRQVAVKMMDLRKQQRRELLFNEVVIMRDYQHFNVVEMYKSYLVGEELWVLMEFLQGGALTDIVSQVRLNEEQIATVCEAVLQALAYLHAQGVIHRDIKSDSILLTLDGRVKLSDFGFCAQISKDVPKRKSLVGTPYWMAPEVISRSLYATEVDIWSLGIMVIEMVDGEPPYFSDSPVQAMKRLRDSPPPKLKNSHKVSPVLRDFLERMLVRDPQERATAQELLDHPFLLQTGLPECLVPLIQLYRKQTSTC
row,Compound,residual activity
1,O=C(O)/C=C/c1cc(Br)c(Br)c(Br)c1Br,102%
2,Nc1n[nH]c2nc3ccccc3nc12,84%
3,O=C(c1cc2cc(O)ccc2[nH]1)c1cc2cc(O)ccc2[nH]1,83%
4,Oc1cccc(-c2nc(N3CCOCC3)c3oc4ncccc4c3n2)c1,100%
5,CCCCc1c(-c2ccc(OC)cc2)[nH]c2nccnc12,92%
6,CCCC(=O)Oc1ccc2[nH]c(C(=O)c3cc4ccccc4[nH]3)cc2c1,108%
7,NC(=O)Nc1sc(-c2ccc(F)cc2)cc1C(N)=O,88%
8,COc1cc2nccc(Oc3ccc(NC(=S)NC(=O)c4ccccc4C)cc3)c2cc1OC,95%
9,NCCNc1ncc(C(N)=O)c(Nc2cccc(C(F)(F)F)c2)n1,63%
10,CC(C)(C)n1nc(Cc2cccc3ccccc23)c2c(N)ncnc21,98%
11,COc1ccc(Cl)cc1NC(=O)Nc1cc(C)nc2ccccc12,91%
12,O=c1cc(N2CCNCC2)oc2c(-c3ccccc3)cccc12,89%
13,Nc1ncnc2c1c(-c1ccc(Oc3ccccc3)cc1)cn2C1CCCC1,91%
14,O=C1NC(=O)c2c1c1c3ccccc3[nH]c1n1cncc21,98%
15,CN(C)S(=O)(=O)c1ccc2c(c1)/C(=C/c1cc3c([nH]1)CCCC3)C(=O)N2,76%
16,CCOC(=O)c1c(C)[nH]c(/C=C2\C(=O)Nc3ccccc32)c1C,91%
17,CCN(CC)CCNC(=O)c1c(C)[nH]c(/C=C2\C(=O)Nc3ccc(Cl)cc32)c1C,73%
18,CC(C)c1nn(-c2c(Cl)cccc2Cl)c2nc(Cc3ccc(OCCO)cc3)[nH]c(=O)c12,79%
